# According to the supplement of paper PMC4022240:
# ± gives the standard deviation.
# T1: HaloTag-ATRX ADD domain (163-292)
# T1 chain: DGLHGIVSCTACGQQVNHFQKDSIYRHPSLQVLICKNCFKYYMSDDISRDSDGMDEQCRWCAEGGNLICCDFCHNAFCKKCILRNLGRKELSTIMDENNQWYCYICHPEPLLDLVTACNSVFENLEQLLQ
# Columns and labels:
# Assay in all cases: peptide microarray binding signal (635 nm), min-max normalized on array (fraction of array maximum); higher = stronger binding
# [1] = target: T1, HaloTag-ATRX ADD domain (163-292)
# In short: (§1)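 Triplicate spots of histone 13-mer peptide–cellulose conjugates with a Cy3 tracer were printed on nitrocellulose and probed for 1 h at 4°C with biotin-labelled HaloTag reader fusions (10 nM to 1 μM) plus streptavidin-Alexa Fluor 647 or rabbit histone antibodies (1:10,000 to 1:2,000) plus anti-rabbit Alexa 647. An Axon GenePix 4000B read the 635 nm channel. Binding signal is the spot-triplicate mean intensity after min-max scaling within each library.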
# [2] = target: HaloTag-ING2 PHD (mouse Ing2 200-280)
# In short: as §1
# [3] = target: anti-H3K4me3 antibody ab8580
# In short: as §1
# [4] = target: anti-H3K9me3 antibody ab8898
# In short: as §1
# [5] = peptide region: H3 20-32, peptide modifications: H3T22ph, binder concentration: 1:2,000 dilution
# [6] = peptide region: H3 20-32, peptide modifications: H3T22ph, binder concentration: 1:10,000 dilution
# [7] = peptide region: H3 30-42, peptide modifications: H3K36me1 H3K37ac, binder concentration: 1:2,000 dilution
# [8] = peptide region: H3 30-42, peptide modifications: H3K36me1 H3K37ac, binder concentration: 1:10,000 dilution
# [9] = peptide region: H3 20-32, peptide modifications: H3T22ph H3K23me3, binder concentration: 1:2,000 dilution
# [10] = peptide region: H3 20-32, peptide modifications: H3T22ph H3K23me3, binder concentration: 1:10,000 dilution
# [11] = peptide region: H3 30-42, peptide modifications: H3K36ac H3K37me1, binder concentration: 1:2,000 dilution
# [12] = peptide region: H3 30-42, peptide modifications: H3K36ac H3K37me1, binder concentration: 1:10,000 dilution
# [13] = peptide region: H3 30-42, peptide modifications: H3K36ac, binder concentration: 1:2,000 dilution
# [14] = peptide region: H3 30-42, peptide modifications: H3K36ac, binder concentration: 1:10,000 dilution
binder,measurement,setting,value
LATKAARKSAPAT [H3 20-32 L A Tph K A A R K S A P A T],peptide microarray binding signal,"[1]; peptide region: H3 20-32, peptide modifications: H3T22ph, binder concentration: 50 nM",0.00339 ± 3.7e-05
same,peptide microarray binding signal,"[1]; peptide region: H3 20-32, peptide modifications: H3T22ph, binder concentration: 500 nM",0.00638 ± 0.00025
same,peptide microarray binding signal,"[2]; peptide region: H3 20-32, peptide modifications: H3T22ph, binder concentration: 10 nM",0.0046 ± 6.2e-05
same,peptide microarray binding signal,"[2]; peptide region: H3 20-32, peptide modifications: H3T22ph, binder concentration: 100 nM",0.00772 ± 0.00064
same,peptide microarray binding signal,[3]; [5],0.001548 ± 1.2e-05
same,peptide microarray binding signal,[3]; [6],0.00194 ± 3.1e-05
same,peptide microarray binding signal,[4]; [5],0.00068 ± 2.1e-05
same,peptide microarray binding signal,[4]; [6],0.00115 ± 2e-05
PATGGVKKPHRYR [H3 30-42 P A T G G V Kme Kac P H R Y R],peptide microarray binding signal,"[1]; peptide region: H3 30-42, peptide modifications: H3K36me1 H3K37ac, binder concentration: 50 nM",0.00263 ± 0.00011
same,peptide microarray binding signal,"[1]; peptide region: H3 30-42, peptide modifications: H3K36me1 H3K37ac, binder concentration: 500 nM",0.0039 ± 5.6e-05
same,peptide microarray binding signal,"[2]; peptide region: H3 30-42, peptide modifications: H3K36me1 H3K37ac, binder concentration: 10 nM",0.00298 ± 3.3e-05
same,peptide microarray binding signal,"[2]; peptide region: H3 30-42, peptide modifications: H3K36me1 H3K37ac, binder concentration: 100 nM",0.00354 ± 8.3e-05
same,peptide microarray binding signal,[3]; [7],0.00145 ± 6.2e-05
same,peptide microarray binding signal,[3]; [8],0.00137 ± 5.4e-05
same,peptide microarray binding signal,[4]; [7],0.00163 ± 7.6e-05
same,peptide microarray binding signal,[4]; [8],0.00127 ± 2.5e-05
LATKAARKSAPAT [H3 20-32 L A Tph Kme3 A A R K S A P A T],peptide microarray binding signal,"[1]; peptide region: H3 20-32, peptide modifications: H3T22ph H3K23me3, binder concentration: 50 nM",0.00577 ± 0.00039
same,peptide microarray binding signal,"[1]; peptide region: H3 20-32, peptide modifications: H3T22ph H3K23me3, binder concentration: 500 nM",0.0105 ± 0.00049
same,peptide microarray binding signal,"[2]; peptide region: H3 20-32, peptide modifications: H3T22ph H3K23me3, binder concentration: 10 nM",0.0219 ± 0.0024
same,peptide microarray binding signal,"[2]; peptide region: H3 20-32, peptide modifications: H3T22ph H3K23me3, binder concentration: 100 nM",0.026 ± 0.0027
same,peptide microarray binding signal,[3]; [9],0.0775 ± 0.0084
same,peptide microarray binding signal,[3]; [10],0.0633 ± 0.0092
same,peptide microarray binding signal,[4]; [9],0.0523 ± 0.0034
same,peptide microarray binding signal,[4]; [10],0.0244 ± 0.0027
PATGGVKKPHRYR [H3 30-42 P A T G G V Kac Kme P H R Y R],peptide microarray binding signal,"[1]; peptide region: H3 30-42, peptide modifications: H3K36ac H3K37me1, binder concentration: 50 nM",0.00235 ± 2.8e-05
same,peptide microarray binding signal,"[1]; peptide region: H3 30-42, peptide modifications: H3K36ac H3K37me1, binder concentration: 500 nM",0.00586 ± 0.00013
same,peptide microarray binding signal,"[2]; peptide region: H3 30-42, peptide modifications: H3K36ac H3K37me1, binder concentration: 10 nM",0.00418 ± 0.00019
same,peptide microarray binding signal,"[2]; peptide region: H3 30-42, peptide modifications: H3K36ac H3K37me1, binder concentration: 100 nM",0.0056 ± 0.00056
same,peptide microarray binding signal,[3]; [11],0.00253 ± 0.00052
same,peptide microarray binding signal,[3]; [12],0.00177 ± 5.8e-05
same,peptide microarray binding signal,[4]; [11],0.0165 ± 0.003
same,peptide microarray binding signal,[4]; [12],0.00265 ± 6.2e-05
PATGGVKKPHRYR [H3 30-42 P A T G G V Kac K P H R Y R],peptide microarray binding signal,"[1]; peptide region: H3 30-42, peptide modifications: H3K36ac, binder concentration: 50 nM",0.0068 ± 0.00033
same,peptide microarray binding signal,"[1]; peptide region: H3 30-42, peptide modifications: H3K36ac, binder concentration: 500 nM",0.0116 ± 0.0019
same,peptide microarray binding signal,"[2]; peptide region: H3 30-42, peptide modifications: H3K36ac, binder concentration: 10 nM",0.0378 ± 0.0029
same,peptide microarray binding signal,"[2]; peptide region: H3 30-42, peptide modifications: H3K36ac, binder concentration: 100 nM",0.0552 ± 0.0035
same,peptide microarray binding signal,[3]; [13],0.0364 ± 0.0021
same,peptide microarray binding signal,[3]; [14],0.0246 ± 0.0028
same,peptide microarray binding signal,[4]; [13],0.025 ± 0.0016
same,peptide microarray binding signal,[4]; [14],0.00963 ± 0.00018
